From PubChem BioAssay

Assay: inhibitors of Sendai virus-induced IRF3 signaling, primary screen, TLR/RLR signaling modifier project, cell-based, Sendai virus stimulus, luciferase, 10K MLSCN set (AID 602276);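 also: firefly luciferase from ISG56 promoter only with Renilla not read in this screen; 0% = Sendai virus plus DMSO and 100% = medium plus DMSO without virus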
Settings: HEK293 RL24 IRF3 luciferase reporter, at 10 µM, hits give high values;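 active = inhibition at or above 50% at 10 µM; inactive = inhibition below 50%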

inhibition, inactive:
CN(Cc1ccccc1)Cc1nc2c(c(=O)n(C)c(=O)n2C)n1Cc1ccc(Cl)cc1 -1.93%, C=CCOC(=O)CCC(=O)Nc1cc(OC)nc(OC)n1 12.4%, O=C(NCc1cccs1)c1cc2c(s1)-c1ccccc1OC2 -42%, O=C(O)CN1C(=O)C2(OCCCO2)c2ccccc21 17%, CS(=O)(=O)c1ccc2nc(NC(=O)c3cccs3)sc2c1 -10.7%, CSc1nc(C)cc(OCC(=O)N2CCOCC2)n1 7.52%, CC1CN(C(=O)CSc2nnc(-c3ccncc3)n2-c2ccccc2)CC(C)O1 (stereo not given) 20.7%, CCOC(=O)c1cccc(NC(=O)c2ccco2)c1 -16.7%, Cc1ccc(Cn2c(=N)c(C(=O)NCc3ccco3)cc3c(=O)n4ccccc4nc32)cc1 -2.87%, COC(=O)c1ccccc1S(=O)(=O)NC(=O)c1ccccc1 13.5%, N#Cc1ccc(COC(=O)Cn2nnc(-c3ccccc3)n2)cc1 9.56%, CCOC(=O)Nc1c(O)ccc2oc(C)c(-c3ccccc3)c12 18.3%, CCOC(=O)C1CCN(Cc2ccc(OC)c(C)c2OC)CC1 -3.21%, O=C(CSCc1cnn(-c2ccccc2)c1-n1cccc1)NCC1CCCO1 (stereo not given) 2.57%, CCOc1ccc(C2CC(c3cccc(OC)c3)Nc3nc(N)nn32)cc1 (stereo not given) -7.71%, CCOc1ccc(-c2nc(C#N)c(NCc3ccc4c(c3)OCO4)o2)cc1 -4.94%, COc1cccc(-c2nnc(NC(C)=O)o2)c1 -11%, CC1(C)CC(=O)C(C#N)=C(NCCCO)C1 11.1%, COc1cccc(-c2noc(-c3cccs3)n2)c1 6.14%, CCOC(=O)CCc1c(C)nc2cc(-c3ccc(F)cc3)[nH]n2c1=O -3.01%, CCOC(=O)c1c(C)[nH]c(C(=O)COC(=O)C2CC2C)c1C (stereo not given) -45.3%, CCN(CC)S(=O)(=O)c1ccc(F)c(C(=O)NCCC(C)C)c1 -18.3%, CCOC(=O)c1cnn(-c2cc(C)nc3c(-c4ccccc4)c(C)nn23)c1N 14.6%, CC(NCc1ccco1)C(=O)N1CCc2ccccc2C1 (stereo not given) -8.88%, COc1ccc(OC)c(-c2nnc(SCC(=O)NC3CCCCC3)o2)c1 -17.4%, O=C1NC2(Nc3ccccc31)C(=O)Nc1ccccc12 (stereo not given) 13.7%, CCN(CC)CCCN1C(=O)C(=O)/C(=C(/O)c2ccc3c(c2)OCO3)C1c1ccccn1 (stereo not given) -5.97%, COc1ccc(Cn2nnnc2C(c2cc3cc(C)cc(C)c3[nH]c2=O)N2CCOCC2)cc1 (stereo not given) 13.8%, COCCN(CCOC)Cc1c(C)[nH]c2ccccc2c1=O 3.05%, CN(CCNS(=O)(=O)c1ccc2c(c1)oc(=O)n2C)Cc1ccccc1 9.41%, CCOC(=O)c1c(C)[nH]c(C)c1C(=O)COc1ccc(NC(=O)c2ccco2)cc1 14.6%, CCCCn1c(NCCC)nc2c1c(=O)[nH]c(=O)n2C 16%, COc1cccc(C2C(C(N)=O)=C(C)Nc3nc(CCCO)nn32)c1OC (stereo not given) -11.2%, C(=N/n1c2ccccc2c2ccccc21)/c1ccco1 12%, COC(=O)Cc1c(C)nc2nc[nH]n2c1=O 8.47%, Cc1cccc(CC(=O)Nc2c3c(nn2-c2cccc(Cl)c2)CS(=O)C3)c1 (stereo not given) -10.3%, Cc1ccc(CNC(=O)COC(=O)c2c(C)noc2C)cc1 -1.51%, CCOCCc1nnc(NC(=O)c2ccc(OC)c(OC)c2)s1 14.1%, Cc1cccc(C2CC(c3ccccc3)Nc3nc(N)nn32)c1 (stereo not given) 9.21%, Cc1nn(C)c(C)c1NC(=O)CCSc1nc(-c2ccco2)cc(C(F)(F)F)n1 4.67%
